Source: PubChem (National Center for Advancing Translational Sciences (NCATS))
An excerpt weighted towards active compounds, which were near 5.7% of everything screened.
KB-3-1 cytotox: kills parental KB-3-1 adenocarcinoma cells. AID 1347075. KB-3-1 viability, CellTiter-Glo ATP luminescence, 72 h. Potency, µM (highest dose often 46.1 µM), usual class: cytotoxic. actives 1.4% (n = 400,000); further: potency means the concentration at half of the fitted maximal effect; nearly all actives have a fitted effect of over 60% in size
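KB-3-1 parental drug-naive adenocarcinoma cells in DMEM/10% FBS, incubated 72 h at 37 C with pin-transferred compounds across a concentration series. Viability by CellTiter-Glo luminescence; concentration-response curves fitted after normalization.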
KB-V1 cytotox: KB-V1 MDR subline cytotoxicity; Potency, µM (titrated, usually from 46.1 µM), hits mostly cytotoxic; KB-V1 MDR cells viability, CellTiter-Glo, 72 h; AID 1347076; actives 3.4% (n = 400,000); further: potency means the concentration at half of the fitted maximal effect; nearly all actives have a fitted effect of over 60% in size
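In this primary screen, KB-V1 cells overexpressing P-gp are incubated with library compounds (lowest to highest concentration) for 72 h at 37 degrees C before a luminescent ATP viability read.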
PI4K2A inh: blocks human PI4K2A kinase activity. Q9BTU6. purified PI4K2A, ADP-Glo luminescence, 1 h; hits give low values. activity change, negative = inhibition, % at 76.9 µM. actives 0.13% (n = 420,000); in the data active means activity change below about -50%; inconclusive means mostly about -30% to -49%;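 further: -100% = wells without enzyme as full effect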
Target sequence (Q9BTU6 whole entry, looked up): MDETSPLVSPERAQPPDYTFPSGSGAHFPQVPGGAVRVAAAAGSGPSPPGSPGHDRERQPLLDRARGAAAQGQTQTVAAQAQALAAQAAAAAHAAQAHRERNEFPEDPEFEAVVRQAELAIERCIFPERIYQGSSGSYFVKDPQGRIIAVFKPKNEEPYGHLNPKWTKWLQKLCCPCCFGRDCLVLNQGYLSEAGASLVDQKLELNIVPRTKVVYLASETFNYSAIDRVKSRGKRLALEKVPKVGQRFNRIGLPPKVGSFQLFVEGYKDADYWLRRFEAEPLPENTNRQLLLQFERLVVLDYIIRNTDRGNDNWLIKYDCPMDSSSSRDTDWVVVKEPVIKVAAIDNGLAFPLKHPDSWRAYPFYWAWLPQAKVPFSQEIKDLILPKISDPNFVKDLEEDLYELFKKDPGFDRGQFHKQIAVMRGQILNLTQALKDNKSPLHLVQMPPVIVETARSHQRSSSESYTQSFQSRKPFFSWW
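In this quantitative HTS, ADP production by PI4K2A was quantified luminescently after 1 h at ambient temperature; 100 microM adenosine served as plate-quality control.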
Giardia kill: Giardia lamblia killing | Giardia lamblia trophozoite viability | activity change, % at 7.66 µM, hits read low | actives 0.15% (n = 340,000) | AID 540267; in the data active means activity change below about -80%; inconclusive means between about -30% and that limit;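 further: parasites exposed to compound for two days anaerobically before the ATP read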
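Trophozoites 100 cells/well + cpd; 48 hrs, 37 deg C, anaerobic. ATPLite 1-Step added, 15-30 min RT, luminescence read (ATP-based viability).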
A549 viability: counter-screen for Nrf2 inhibitors: cytotoxicity in A549 cells; A549 ARE-Fluc cells, CellTiter-Fluor viability, 18-24 h; Potency, µM (highest dose often 46 µM), for inactives: at the top dose activity change, negative = cytotoxicity, most hits filed as inhibitors; actives 0.16% (n = 390,000); AID 504648; further: potency means the concentration at half of the fitted maximal effect
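Cytotoxicity counterscreen: CellTiter-Fluor fluorescence was measured in A549 ARE_Fluc cells after 18-24 h of compound exposure in a concentration series. The subsequent BugLite luminescent read reports ARE-luciferase activity.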
Nrf2 inh: Nrf2 pathway inhibition. A549 ARE-Fluc reporter, luciferase luminescence, 18-24 h. Potency, µM (series often up to 46 µM), for inactives: at the highest dose activity change, negative = inhibition, most hits filed as inhibitors. actives 2.1% (n = 360,000); further: potency means the concentration at half of the fitted maximal effect; nearly all actives have a fitted effect of over 60% in size
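Quantitative HTS in A549 cells stably bearing an antioxidant response element-firefly luciferase construct. Inhibition of Nrf2-driven transcription was scored by luminescence after 18-24 h of compound exposure at 37 °C.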
* marks the source's active call; other numbers are inactive results; ! = repeats disagree. Unless noted, the call rests on the fitted dose curve; in most records, active means well fitted curve in the direction sought with a large enough effect; inconclusive means small, poorly fitted or top-dose-only effect, or another doubt; inactive means no such curve, though single readings can be large; an effect the other way counts as inactive or inconclusive. Unless noted, on the % scale 0 is the no-effect control and ±100 the full control effect.

`COc1ccc(Cc2[nH]n3c(=O)cc(C(C)C)nc3c2-c2ccccc2)cc1` gave KB-3-1 cytotox 10µM*, KB-V1 cytotox inactive, PI4K2A inh 0, Giardia kill -5, A549 viability inconclusive and Nrf2 inh 12µM*.
CCCCCCCCN1C(=O)[C@@H](CC(=O)NCc2cccs2)C[C@@]2(C(=O)OC)C1=C[C@H](COCc1ccccc1)O[C@@H]2C was read as PI4K2A inh -4.
CCC(=O)N(c1nnc(SCC(=O)Nc2ccc(N3CCOCC3)cc2)s1)C1CC1 was read as KB-3-1 cytotox inactive, KB-V1 cytotox inactive, PI4K2A inh -2, Giardia kill 10, A549 viability -6% and Nrf2 inh 6%.
`CCOc1ccc(S(=O)(=O)N2CCOCC2)cc1NC(=O)CSCc1ccc(C)cc1` gave KB-3-1 cytotox 18µM*, KB-V1 cytotox inconclusive, PI4K2A inh -2, Giardia kill -6, A549 viability -1% and Nrf2 inh -7%.
`COC(=O)C(NNc1ccccc1)(NC(=O)c1ccc(F)cc1)C(F)(F)F` (stereo not given) gave KB-3-1 cytotox inconclusive, KB-V1 cytotox 23µM*, PI4K2A inh -3, Giardia kill 2, A549 viability -1% and Nrf2 inh -23%.
Screening Cc1cc(/C=C/c2c(C)cnc3ccccc23)ccc1N(C)C returned KB-3-1 cytotox inconclusive and KB-V1 cytotox 16µM*.
Screening c1ccc2c(c1)OCCOCCOCCOCCOc1ccccc1OCCOCCOCCO2 returned KB-3-1 cytotox 26µM*, KB-V1 cytotox 3.7µM*, PI4K2A inh 2, Giardia kill 1, A549 viability -1% and Nrf2 inh -10%.
Screening CN(C)CCN(C(=O)c1ccccc1Cl)c1nc2c(Cl)cccc2s1 returned KB-3-1 cytotox inactive, KB-V1 cytotox 23µM*, PI4K2A inh -2, Giardia kill 36, A549 viability 0% and Nrf2 inh 11%.
Cc1ccccc1CNC(=O)CCCn1c(=O)c2cccn2c2ccccc21 was read as PI4K2A inh -7, A549 viability 10% and Nrf2 inh 11%.
`CCN1CCc2nc3sc(C(=O)Nc4cccc(Cl)c4C)c(N)c3cc2C1` gave KB-3-1 cytotox 16µM*, KB-V1 cytotox 6.5µM*, PI4K2A inh -8, A549 viability -13% and Nrf2 inh inconclusive.
For CC(C)NC(=O)N[C@H]1C[C@@H]2O[C@@H](CO)CC[C@@H]2O[C@@H]1CCc1ccc(-c2ccccc2F)cc1 the results were PI4K2A inh 2.
Screening CN(c1ccccc1)S(=O)(=O)c1ccc(C(=O)Nc2nnc(-c3ccc(F)cc3)o2)cc1 returned KB-3-1 cytotox inconclusive, KB-V1 cytotox inconclusive, PI4K2A inh -1, Giardia kill -7, A549 viability -15% and Nrf2 inh 23µM*.
Screening O=S(=O)(c1ccc(F)cc1)N1CCN(c2nc(-c3cccc(Br)c3)nc3ccccc23)CC1 returned Giardia kill -16, A549 viability -1% and Nrf2 inh -12%.
`CCC(=O)OCCNc1cc(Sc2nc3ccccc3s2)c2nonc2c1[N+](=O)[O-]` gave KB-3-1 cytotox inactive, KB-V1 cytotox inactive, PI4K2A inh -7, Giardia kill 4 and A549 viability inconclusive.
Screening COc1ccc(S(=O)(=O)N2CCN(CC(=O)c3[nH]c(C)c(C(C)=O)c3C)CC2)cc1OC returned KB-3-1 cytotox inactive, KB-V1 cytotox inconclusive, PI4K2A inh 1, Giardia kill 15, A549 viability 2% and Nrf2 inh -8%.
`COc1ccccc1N(CC(O)COc1c(C)cc(C)cc1C)S(=O)(=O)c1ccccc1` (stereo not given) gave KB-3-1 cytotox inconclusive, KB-V1 cytotox 8.2µM*, PI4K2A inh -2, Giardia kill -15, A549 viability -2% and Nrf2 inh 3%.
For COC(=O)c1ccccc1NC(=O)Cn1c(=O)n(-c2ccc(C)cc2)c(=O)c2ccccc21 the results were PI4K2A inh 2, A549 viability -12% and Nrf2 inh 1%.
